In PubChem BioAssay AID1159580 (chemical genetic matrix, 2015):
The whole screen tested about 5,500 compounds, of which about 2,000 (36%) were called active. Not shown: some 18% with an inconclusive outcome. No stated cut-off is given here; in the data, active means normalized growth mostly below about 0.91 (no sharp cut-off); inconclusive means no clear call, values can overlap the other calls; inactive means mostly above about 0.92. This is one part of the list.

Assay: chemical genetic growth profiling, strain panel (AID 1159580);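 further: tested at 20 µM; growth read once vehicle control cultures reached saturation at 30 °C; 1 = growth at the plate median or of vehicle wells; lower values mean less growth of the strain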
Conditions: growth OD

Measured: normalized growth

O[N+]1=CC=CCC1=S.On1ccccc1=S.[Zn]
active: S. cerevisiae deletion strains, locus YJR043C, strain POL32, hits give low values 0.0664 | S. cerevisiae deletion strains, locus YJR066W, strain TOR1, hits give low values 0.00186 | S. cerevisiae deletion strains, locus YJR075W, strain HOC1, hits give low values 0.0642 | S. cerevisiae deletion strains, locus YKL009W, strain mrt4, hits give low values 0.071 | S. cerevisiae deletion strains, locus YKL068W, hits give low values 0.0609 | S. cerevisiae deletion strains, locus YKL085W, strain MDH1 (second series), hits give low values 0.0543 | S. cerevisiae deletion strains, locus YKL085W, strain MDH1, hits give low values 0.0543 | S. cerevisiae deletion strains, locus YKL160W, strain elf1, hits give low values 0.07 | S. cerevisiae deletion strains, locus YKR001C, strain vps1, hits give low values 0.063 | S. cerevisiae deletion strains, locus YKR026C, strain gcn3, hits give low values 0.0676 | S. cerevisiae deletion strains, locus YKR091W, strain srl3, hits give low values 0.0611 | S. cerevisiae deletion strains, locus YLL001W, strain dnm1, hits give low values 0.059 | S. cerevisiae deletion strains, locus YLL026W, hits give low values 0.0586 | S. cerevisiae deletion strains, locus YLL041C, strain sdh2, hits give low values 0.0589 | S. cerevisiae deletion strains, locus YLR027C, strain aat2, hits give low values 0.0567 | S. cerevisiae deletion strains, locus YLR039C, strain RIC1, hits give low values 0.101 | S. cerevisiae deletion strains, locus YLR058C, strain SHM2, hits give low values 0.0528 | S. cerevisiae deletion strains, locus YLR102C, strain apc9, hits give low values 0.0619 | S. cerevisiae deletion strains, locus YLR113W, strain HOG1, hits give low values 0.14 | S. cerevisiae deletion strains, locus YLR221C, strain rsa3, hits give low values 0.0633 | S. cerevisiae deletion strains, locus YLR258W, strain gsy2, hits give low values 0.0677 | S. cerevisiae deletion strains, locus YLR262C, strain YPT6 (second series), hits give low values 0.0872 | S. cerevisiae deletion strains, locus YLR262C, strain YPT6, hits give low values 0.116 | S. cerevisiae deletion strains, locus YLR268W, strain sec22, hits give low values 0.0675 | S. cerevisiae deletion strains, locus YLR320W, strain mms22, hits give low values 0.0954 | S. cerevisiae deletion strains, locus YLR330W, strain CHS5, hits give low values 0.0529 | S. cerevisiae deletion strains, locus YLR342W, strain FKS1 (second series), hits give low values 0.0696 | S. cerevisiae deletion strains, locus YLR342W, strain FKS1, hits give low values 0.0672 | S. cerevisiae deletion strains, locus YLR357W, strain rsc2, hits give low values 0.128 | S. cerevisiae deletion strains, locus YLR370C, strain arc18, hits give low values 0.0633 | S. cerevisiae deletion strains, locus YLR371W, strain rom2, hits give low values 0.0617 | S. cerevisiae deletion strains, locus YLR384C, strain iki3, hits give low values 0.0637 | S. cerevisiae deletion strains, locus YLR418C, strain cdc73, hits give low values 0.0957 | S. cerevisiae deletion strains, locus YML016C, strain PPZ1, hits give low values 0.0508 | S. cerevisiae deletion strains, locus YML032C, strain rad52, hits give low values 0.0712 | S. cerevisiae deletion strains, locus YML120C, strain ndi1, hits give low values 0.0615 | S. cerevisiae deletion strains, locus YML124C, strain tub3, hits give low values 0.061 | S. cerevisiae deletion strains, locus YMR058W, strain fet3, hits give low values 0.0596 | S. cerevisiae deletion strains, locus YMR078C, strain ctf18, hits give low values 0.0748 | S. cerevisiae deletion strains, locus YMR125W, strain sto1, hits give low values 0.0764 | S. cerevisiae deletion strains, locus YMR129W, hits give low values 0.059 | S. cerevisiae deletion strains, locus YMR205C, strain PFK2, hits give low values 0.0932 | S. cerevisiae deletion strains, locus YMR223W, strain ubp8, hits give low values 0.0633 | S. cerevisiae deletion strains, locus YMR231W, strain pep5, hits give low values 0.0701 | S. cerevisiae deletion strains, locus YMR263W, strain SAP30, hits give low values 0.0599 | S. cerevisiae deletion strains, locus YMR307W, strain GAS1, hits give low values 0.132 | S. cerevisiae deletion strains, locus YNL067W, strain RPL9B, hits give low values 0.0487 | S. cerevisiae deletion strains, locus YNL071W, strain lat1, hits give low values 0.0631 | S. cerevisiae deletion strains, locus YNL128W, strain TEP1, hits give low values 0.0641 | S. cerevisiae deletion strains, locus YNL183C, strain NPR1, hits give low values 0.00323 | S. cerevisiae deletion strains, locus YNL209W, strain ssb2, hits give low values 0.0623 | S. cerevisiae deletion strains, locus YNL233W, strain BNI4, hits give low values 0.0571 | S. cerevisiae deletion strains, locus YNL248C, strain rpa49, hits give low values 0.0755 | S. cerevisiae deletion strains, locus YNL250W, strain rad50, hits give low values 0.0654 | S. cerevisiae deletion strains, locus YNL271C, strain bni1, hits give low values 0.074 | S. cerevisiae deletion strains, locus YNL298W, strain CLA4, hits give low values 0.0625 | S. cerevisiae deletion strains, locus YNL307C, strain MCK1, hits give low values 0.0674 | S. cerevisiae deletion strains, locus YNL322C, strain KRE1 (second series), hits give low values 0.0696 | S. cerevisiae deletion strains, locus YNR049C, strain mso1, hits give low values 0.0598 | S. cerevisiae deletion strains, locus YNR052C, strain pop2, hits give low values 0.0619 | S. cerevisiae deletion strains, locus YOL147C, strain pex11, hits give low values 0.0583 | S. cerevisiae deletion strains, locus YOR001W, strain rrp6, hits give low values 0.0748 | S. cerevisiae deletion strains, locus YOR061W, strain CKA2, hits give low values 0.049 | S. cerevisiae deletion strains, locus YOR069W, strain VPS5, hits give low values 0.0493 | S. cerevisiae deletion strains, locus YOR070C, strain gyp1, hits give low values 0.064 | S. cerevisiae deletion strains, locus YOR080W, strain dia2, hits give low values 0.0707 | S. cerevisiae deletion strains, locus YOR083W, strain WHI5, hits give low values 0.0734 | S. cerevisiae deletion strains, locus YOR106W, strain vam3, hits give low values 0.0661 | S. cerevisiae deletion strains, locus YOR136W, strain idh2, hits give low values 0.0716 | S. cerevisiae deletion strains, locus YOR144C, strain elg1, hits give low values 0.0584 | S. cerevisiae deletion strains, locus YOR184W, strain ser1, hits give low values 0.0698 | S. cerevisiae deletion strains, locus YOR231W, strain MKK1, hits give low values 0.116 | S. cerevisiae deletion strains, locus YOR265W, strain rbl2, hits give low values 0.064 | S. cerevisiae deletion strains, locus YOR270C, strain vph1, hits give low values 0.0915 | S. cerevisiae deletion strains, locus YOR290C, strain snf2, hits give low values 0.0656 | S. cerevisiae deletion strains, locus YOR316C, strain cot1, hits give low values 0.0596 | S. cerevisiae deletion strains, locus YPL051W, strain arl3, hits give low values 0.0708 | S. cerevisiae deletion strains, locus YPL055C, strain LGE1, hits give low values 0.0796 | S. cerevisiae deletion strains, locus YPL078C, strain atp4, hits give low values 0.07 | S. cerevisiae deletion strains, locus YPL106C, strain sse1, hits give low values 0.109 | S. cerevisiae deletion strains, locus YPL240C, strain hsp82, hits give low values 0.0591 | S. cerevisiae deletion strains, locus YPL256C, strain CLN2, hits give low values 0.114 | S. cerevisiae deletion strains, locus YPR119W, strain clb2, hits give low values 0.0639 | S. cerevisiae deletion strains, locus YPR141C, strain kar3, hits give low values 0.0689 | S. cerevisiae deletion strains, locus YPR163C, strain tif3, hits give low values 0.0727 | S. cerevisiae deletion strains, locus YPR167C, strain met16, hits give low values 0.0637 | S. cerevisiae deletion strains, strain wtn01, hits give low values 0.0638 | S. cerevisiae strains, strain wild type, hits give low values 0.0514
